# Assay results as given in PubChem BioAssay (NCI).
# About 83,000 compounds went through this panel and 20% of them were active in at least one assay; those are over-represented in the sample as a whole.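 Method: cells in 96-well plates; compound added at one concentration; 48 h incubation; percent growth measured; values under 10 scored active.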 A number with no mark means an inactive call. Calls of active or inactive are those of the source.
# How the values were obtained:
# Test in all cases: NCI-60 one-dose screen, 48 h (100 = growth as untreated, 0 = no growth, -100 = all killed)
# Conditions in all cases: 10 µM unless noted
# [1] = tested on: NCI-H23 lung
# [2] = tested on: NCI-H226 lung
# [3] = tested on: NCI-H322M lung
# [4] = tested on: HOP-62 NSCLC
# [5] = tested on: NCI-H460 lung
# [6] = tested on: A549/ATCC NSCLC
# [7] = tested on: 786-0 renal
# [8] = tested on: COLO 205 colon
# [9] = tested on: NCI-H522 lung
Compound,growth [1],growth [2],growth [3],growth [4],growth [5],growth [6],growth [7],growth [8],growth [9]
NC(N)=Nc1ccc(Oc2cccc(Nc3ccc(Br)c(C(F)(F)F)c3)c2)cn1,-61% (active),-78.1% (active),-43.6% (active),-46.1% (active),-76.9% (active),-23.9% (active),-67.8% (active),-73.2% (active),
CN1CCN(Cc2ccc(NC(=O)c3cncc(C#Cc4cnn5cccnc45)c3)cc2C(F)(F)F)CC1,-23.1% (active),-14% (active),19.8%,10.2%,3.16% (active),5.71% (active),27.1%,-56.6% (active),-58.7% (active)
Cc1cccc2c3c(sc12)C(c1ccc(F)cc1)C(C#N)=C(/N=C/c1ccc(Cl)cc1)O3 (stereo not given),19.1%,29.9%,47.4%,28%,5.27% (active),21.7%,25.6%,-49% (active),
FC(F)(F)c1cc(Nc2cccc(Oc3ccc(NC4=NCCN4)nc3)c2)ccc1Cl,19.5%,41.9%,-3.79% (active),-47.9% (active),-69.2% (active),12.1%,-11.4% (active),-38.3% (active),2.14% (active)
O=C(CN1CCN(c2cc(=O)[nH]c3ccc(F)cc23)CC1)Nc1ccc(Cl)cc1,61.9%,16.5%,80.2%,43.9%,41.1%,71.8%,36.3%,112%,13.1%
O=C(CN1CCN(c2cc(=O)n(-c3ccccc3)c3ccccc23)CC1)Nc1nc(-c2ccc(Cl)cc2)cs1,49.8%,47.4%,89.1%,65.8%,54.8%,52.6%,67.6%,57.3%,
CN1CCN(Cc2ccc(NC(=O)c3cncc(C#Cc4cnc5ccc(NCCCO)nn45)c3)cc2C(F)(F)F)CC1,-52% (active),-10.1% (active),3.42% (active),-36.8% (active),-85.6% (active),5.6% (active),-58.9% (active),-78% (active),-77.2% (active)
